# In PubChem BioAssay (EPA / NIEHS):
# Where “and” joins values, the source holds several entries; their conditions need not be identical. Identical values can stand only once. Results filed as inconclusive are left out. Some structures have more than one record in an assay (separate samples or runs), and their calls can disagree. Calls of active or inactive are those of the source. Rule for the calls, unless noted: active = hit-call score of the fitted dose curve at least 0.9, where 1 is the maximum; inconclusive = response in the unintended direction; inactive = score below 0.9.
# Experiments:
# [1] = target: rat Glutamate, NMDA Agonist Site (GluNMDA), Grin1 (gene 24408) (UniProt P35439); assay: NVS_LGIC_rGluNMDA_Agonist: NovaScreen (NVS) Ligand-Gated Ion Channel Assay for rat Glutamate, NMDA Agonist Site (GluNMDA) (AID 2283327)
# Method in brief: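 Rat forebrain membranes, radioligand binding in the agonist-site protocol; 1 h after dosing; filter-based scintillation counting. Single-concentration duplicate screen at 25 uM, then concentration-response up to 50 uM for actives; gain-of-signal vs DMSO.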
# [2] = target: bovine Gamma-Aminobutyric Acid Type A Receptor BDZ, alpha 5 site (GABARa5), GABRA5 (gene 523515) (UniProt Q08E50); assay: NVS_LGIC_bGABARa5: NovaScreen (NVS) Ligand-Gated Ion Channel Assay for bovine Gamma-Aminobutyric Acid Type A Receptor BDZ, alpha 5 site (GABARa5) (AID 2283323)
# Sequence of bovine Gamma-Aminobutyric Acid Type A Receptor BDZ, alpha 5 site (GABARa5), GABRA5 (gene 523515) (Q08E50 whole entry, looked up): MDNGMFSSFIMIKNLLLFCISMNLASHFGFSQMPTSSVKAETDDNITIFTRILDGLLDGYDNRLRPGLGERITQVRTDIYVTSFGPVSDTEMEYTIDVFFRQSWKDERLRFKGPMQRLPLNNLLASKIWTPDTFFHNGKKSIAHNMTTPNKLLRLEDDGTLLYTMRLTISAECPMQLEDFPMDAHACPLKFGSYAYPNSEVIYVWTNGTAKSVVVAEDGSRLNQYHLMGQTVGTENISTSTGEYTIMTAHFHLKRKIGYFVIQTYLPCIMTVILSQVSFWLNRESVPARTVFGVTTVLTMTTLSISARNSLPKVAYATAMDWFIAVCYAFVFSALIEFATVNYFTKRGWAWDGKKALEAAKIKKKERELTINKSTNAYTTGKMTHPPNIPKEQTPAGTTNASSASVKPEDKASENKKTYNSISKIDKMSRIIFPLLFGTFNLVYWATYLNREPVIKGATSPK
# Method in brief: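 Radioligand competitive displacement binding on bovine hippocampal membranes, read 1 hr after dosing by filter-based scintillation counting. Primary screen at 25 uM in duplicate; actives (e.g. ≥30% inhibition) then run in concentration-response up to 50 uM.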
# [3] = target: bovine Gamma-Aminobutyric Acid Type A Receptor BDZ, alpha 1 site (GABARa1), GABRA1 (gene 780973) (UniProt P08219); assay: NVS_LGIC_bGABARa1: NovaScreen (NVS) Ligand-Gated Ion Channel Assay for bovine Gamma-Aminobutyric Acid Type A Receptor BDZ, alpha 1 site (GABARa1) (AID 2283321)
# Sequence of bovine Gamma-Aminobutyric Acid Type A Receptor BDZ, alpha 1 site (GABARa1), GABRA1 (gene 780973) (P08219 whole entry, looked up): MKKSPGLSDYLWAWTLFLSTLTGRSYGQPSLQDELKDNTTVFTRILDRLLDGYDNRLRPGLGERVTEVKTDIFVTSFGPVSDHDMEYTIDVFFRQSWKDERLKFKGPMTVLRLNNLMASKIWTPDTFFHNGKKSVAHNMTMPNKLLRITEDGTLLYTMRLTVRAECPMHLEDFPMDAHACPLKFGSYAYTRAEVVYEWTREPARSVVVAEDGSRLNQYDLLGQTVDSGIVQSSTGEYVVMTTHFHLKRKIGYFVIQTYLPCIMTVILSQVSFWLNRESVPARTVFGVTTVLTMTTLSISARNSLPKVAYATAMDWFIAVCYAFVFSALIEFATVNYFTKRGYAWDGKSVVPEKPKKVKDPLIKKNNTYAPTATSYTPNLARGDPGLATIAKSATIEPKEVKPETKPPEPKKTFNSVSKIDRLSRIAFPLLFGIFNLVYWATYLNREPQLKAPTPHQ
# Method in brief: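 Radioligand competition binding on bovine cortical membranes, 0.75 h, filter-based scintillation counting. Primary single concentration 25 uM in duplicate; actives rerun in concentration-response to 50 uM max. Loss of signal fitted versus DMSO.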
# [4] = target: human Peripheral-type Benzodiazepine Receptor (PBR), TSPO (gene 706) (UniProt P30536); assay: NVS_MP_hPBR: NovaScreen (NVS) Membrane Protein Assay for human Peripheral-type Benzodiazepine Receptor (PBR) (AID 2283331);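 note: hits reduce radioligand binding relative to DMSO baseline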
# Sequence of human Peripheral-type Benzodiazepine Receptor (PBR), TSPO (gene 706) (P30536 whole entry, looked up): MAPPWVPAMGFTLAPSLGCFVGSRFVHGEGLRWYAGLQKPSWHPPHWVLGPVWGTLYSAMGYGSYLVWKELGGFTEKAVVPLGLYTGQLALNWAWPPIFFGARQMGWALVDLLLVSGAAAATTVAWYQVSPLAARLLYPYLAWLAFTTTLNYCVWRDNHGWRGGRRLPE
# Method in brief: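 Radioligand displacement on human colonic cell membranes, 1 h incubation; bound radioactivity by filtration and scintillation counting. Primary screen in duplicate at 25 uM single concentration, actives followed up in concentration series; loss of binding versus DMSO.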
# [5] = target: rat Peripheral-type Benzodiazepine Receptor (PBR), Tspo (gene 24230) (UniProt P16257); assay: NVS_MP_rPBR: NovaScreen (NVS) Membrane Protein Assay for rat Peripheral-type Benzodiazepine Receptor (PBR) (AID 2283335)
# Sequence of rat Peripheral-type Benzodiazepine Receptor (PBR), Tspo (gene 24230) (P16257 whole entry, looked up): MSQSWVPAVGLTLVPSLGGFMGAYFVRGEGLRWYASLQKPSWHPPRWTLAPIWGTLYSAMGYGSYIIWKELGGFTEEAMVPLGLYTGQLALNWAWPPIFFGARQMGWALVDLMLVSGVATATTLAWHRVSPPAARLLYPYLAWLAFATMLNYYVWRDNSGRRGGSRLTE
# Method in brief: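 Rat kidney membranes; radioligand binding with displacement, filter-based scintillation counting, 1 h incubation. Primary screen in duplicate at 25 uM, actives followed in concentration series; loss of binding vs DMSO.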
# [6] = target: Voltage-dependent N-type calcium channel subunit alpha-1B (Rattus norvegicus) (UniProt Q02294); assay: NVS_IC_rCaChN: NovaScreen (NVS) Ion Channel Assay for rat Calcium Channel, Type N (CaChN) (AID 2283317)
# [7] = target: rat Vasopressin 1 Receptor (V1), Avpr1a (gene 25107) (UniProt P30560); assay: NVS_GPCR_rV1: NovaScreen (NVS) G Protein-Coupled Receptor Assay for rat Vasopressin 1 Receptor (V1) (AID 2283316)
# Sequence of rat Vasopressin 1 Receptor (V1), Avpr1a (gene 25107) (P30560 whole entry, looked up): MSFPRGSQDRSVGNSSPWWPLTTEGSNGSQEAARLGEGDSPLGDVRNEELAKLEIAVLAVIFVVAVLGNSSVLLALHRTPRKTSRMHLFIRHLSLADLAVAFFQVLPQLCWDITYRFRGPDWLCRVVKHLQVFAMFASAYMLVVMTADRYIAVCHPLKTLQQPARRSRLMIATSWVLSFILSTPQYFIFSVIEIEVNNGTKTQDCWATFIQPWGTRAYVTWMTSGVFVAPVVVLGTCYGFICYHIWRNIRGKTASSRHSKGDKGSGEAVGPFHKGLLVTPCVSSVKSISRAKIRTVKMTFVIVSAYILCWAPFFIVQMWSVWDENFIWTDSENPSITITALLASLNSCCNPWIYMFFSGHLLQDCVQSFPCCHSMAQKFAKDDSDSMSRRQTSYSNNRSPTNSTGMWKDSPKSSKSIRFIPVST
# Method in brief: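 Radioligand binding on rat liver membranes, 1.5 h incubation, filter-based scintillation counting. Single 25 uM screen in duplicate; chemicals meeting threshold (e.g. 30% inhibition) run in concentration-response up to 50 uM.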
# [8] = target: rat Opioid Receptor, Non-selective Binding, Oprm1 (gene 25601) (UniProt P33535); assay: NVS_GPCR_rOpiate_NonSelective: NovaScreen (NVS) G Protein-Coupled Receptor Assay for rat Opioid Receptor, Non-selective Binding (AID 2283318)
# Sequence of rat Opioid Receptor, Non-selective Binding, Oprm1 (gene 25601) (P33535 whole entry, looked up): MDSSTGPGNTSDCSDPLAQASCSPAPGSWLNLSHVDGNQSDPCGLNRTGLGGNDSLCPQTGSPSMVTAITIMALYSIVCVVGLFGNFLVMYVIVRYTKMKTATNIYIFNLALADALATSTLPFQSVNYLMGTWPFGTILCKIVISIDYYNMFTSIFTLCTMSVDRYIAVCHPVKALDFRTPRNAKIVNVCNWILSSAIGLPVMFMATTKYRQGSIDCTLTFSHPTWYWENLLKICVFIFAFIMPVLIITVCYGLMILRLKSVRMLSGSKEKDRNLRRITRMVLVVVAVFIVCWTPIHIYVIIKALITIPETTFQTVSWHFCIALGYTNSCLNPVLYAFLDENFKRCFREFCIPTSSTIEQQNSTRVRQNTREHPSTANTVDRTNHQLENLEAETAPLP
# Method in brief: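 Rat forebrain membranes, cell-free radioligand binding with filter-based scintillation counting, read 1.5 h after dosing. Primary screen in duplicate at 25 uM; actives retested in concentration series. Loss of signal versus DMSO baseline scored.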
# [9] = NVS_IC_rCaDHPRCh_L: NovaScreen (NVS) Ion Channel Assay for rat Calcium Channel, Type L, Dihydropyridine Site (CaDHPRCh_L) (AID 2283320)
# Method in brief: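 Radioligand binding to dihydropyridine site on rat cortical membranes, filter-based scintillation counting, 1 h after dosing. Screened in duplicate at 25 uM; actives rerun in concentration-response up to 50 uM. Loss of signal versus DMSO baseline.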
# [10] = target: Sodium channel protein type 1 subunit alpha (Rattus norvegicus) (UniProt P04774); assay: NVS_IC_rNaCh_site2: NovaScreen (NVS) Ion Channel Assay for rat Sodium Channel, Site 2 (NaCh) (AID 2283322);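 note: hit means loss of radioligand binding signal relative to DMSO so AC50 marks displacement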
# Method in brief: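 Membranes: rat forebrain. Format: competitive radioligand displacement, filter separation, scintillation readout, 1 h exposure. Primary screen in duplicate at 25 uM; actives retested in concentration series.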
# [11] = target: rat Gamma-Aminobutyric Acid Type A Receptor, Non-Selective (GABAR-NonSelective), Gabra1 (gene 29705) (UniProt P62813); assay: NVS_LGIC_rGABAR_NonSelective: NovaScreen (NVS) Ligand-Gated Ion Channel Assay for rat Gamma-Aminobutyric Acid Type A Receptor, Non-Selective (GABAR-NonSelective) (AID 2283326)
# Method in brief: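 Radioligand displacement on rat whole-brain extract, 1 h, filter scintillation readout; signal loss fitted versus DMSO. Primary screen in duplicate at 25 uM; hits (e.g. ≥30% inhibition) retested in concentration-response up to 50 uM.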
# [12] = target: Voltage-gated inwardly rectifying potassium channel KCNH2 (Homo sapiens) (UniProt Q12809); assay: NVS_IC_hKhERGCh: NovaScreen (NVS) Ion Channel Assay for human Potassium Channel ERG (KhERGCh) (AID 2283333)
# Method in brief: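 Cell-free radioligand competition binding on hERG protein extracted from CHO cells, read by filter-based scintillation counting 0.75 h after dosing. Primary screen at 25 uM in duplicate, actives followed in concentration series. Signal loss fitted versus DMSO.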
# [13] = target: rat Glutamate, AMPA Site (AMPA), Gria1 (gene 50592) (UniProt P19490); assay: NVS_LGIC_rAMPA: NovaScreen (NVS) Ligand-Gated Ion Channel Assay for rat Glutamate, AMPA Site (AMPA) (AID 2283324)
# Sequence of rat Glutamate, AMPA Site (AMPA), Gria1 (gene 50592) (P19490 whole entry, looked up): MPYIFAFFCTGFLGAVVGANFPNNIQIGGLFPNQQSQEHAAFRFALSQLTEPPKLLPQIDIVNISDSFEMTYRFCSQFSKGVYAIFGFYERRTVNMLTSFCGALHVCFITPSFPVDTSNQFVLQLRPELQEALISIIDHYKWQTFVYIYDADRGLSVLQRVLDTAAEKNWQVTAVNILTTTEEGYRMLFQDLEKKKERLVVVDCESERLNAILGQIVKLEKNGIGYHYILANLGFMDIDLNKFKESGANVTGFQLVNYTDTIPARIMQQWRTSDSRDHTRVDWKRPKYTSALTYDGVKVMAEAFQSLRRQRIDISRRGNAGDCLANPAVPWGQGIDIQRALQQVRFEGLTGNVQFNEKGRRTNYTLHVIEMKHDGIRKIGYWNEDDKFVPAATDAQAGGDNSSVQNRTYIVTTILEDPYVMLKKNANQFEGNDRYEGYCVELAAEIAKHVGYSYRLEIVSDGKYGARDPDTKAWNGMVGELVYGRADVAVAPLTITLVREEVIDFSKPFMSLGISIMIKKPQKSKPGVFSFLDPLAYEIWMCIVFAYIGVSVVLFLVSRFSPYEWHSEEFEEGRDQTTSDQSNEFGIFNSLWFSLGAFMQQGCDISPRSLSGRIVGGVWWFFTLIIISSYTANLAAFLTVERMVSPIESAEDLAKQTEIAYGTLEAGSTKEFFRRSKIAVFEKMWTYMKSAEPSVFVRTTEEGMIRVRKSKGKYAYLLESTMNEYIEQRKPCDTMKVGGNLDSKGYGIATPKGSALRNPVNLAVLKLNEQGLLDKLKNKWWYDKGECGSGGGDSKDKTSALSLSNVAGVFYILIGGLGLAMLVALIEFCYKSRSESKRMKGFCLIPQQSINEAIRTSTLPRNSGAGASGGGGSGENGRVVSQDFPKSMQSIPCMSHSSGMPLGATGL
# Method in brief: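 Rat forebrain membranes; radioligand binding read 1 h after dosing by filtration and scintillation counting. Duplicate single-point screen at 25 uM, then concentration-response to 50 uM for threshold hits (e.g. 30% inhibition); loss of signal vs DMSO.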
# [14] = target: rat Oxytocin Receptor (OXT), Oxtr (gene 25342) (UniProt P70536); assay: NVS_GPCR_rOXT: NovaScreen (NVS) G Protein-Coupled Receptor Assay for rat Oxytocin Receptor (OXT) (AID 2283330)
# Method in brief: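 Radioligand displacement on rat uterine membranes, 1 h incubation, filter-based scintillation counting. Chemicals were screened in duplicate at 25 uM, and those passing threshold were retested in concentration-response up to 50 uM. Loss of binding was fitted versus DMSO.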
# NCBI gene 24521 = assay: NVS_IC_rKATPCh: NovaScreen (NVS) Ion Channel Assay for rat Potassium Channel, ATP-Sensitive (KATPCh) (AID 2283319)
# Method in brief: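 Rat cortical membranes; radioligand binding at ATP-sensitive K channel site, filter-based scintillation counting 2 h after dosing. Single-point duplicate screen at 25 uM, hits rerun in concentration-response up to 50 uM; loss of signal versus DMSO.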
# [15] = target: human Androgen Receptor (AR), AR (gene 367) (UniProt P10275); assay: NVS_NR_hAR: NovaScreen (NVS) Nuclear Receptor Binding Assay for human Androgen Receptor (AR) (AID 2283332)
# Sequence of human Androgen Receptor (AR), AR (gene 367) (P10275 whole entry, looked up): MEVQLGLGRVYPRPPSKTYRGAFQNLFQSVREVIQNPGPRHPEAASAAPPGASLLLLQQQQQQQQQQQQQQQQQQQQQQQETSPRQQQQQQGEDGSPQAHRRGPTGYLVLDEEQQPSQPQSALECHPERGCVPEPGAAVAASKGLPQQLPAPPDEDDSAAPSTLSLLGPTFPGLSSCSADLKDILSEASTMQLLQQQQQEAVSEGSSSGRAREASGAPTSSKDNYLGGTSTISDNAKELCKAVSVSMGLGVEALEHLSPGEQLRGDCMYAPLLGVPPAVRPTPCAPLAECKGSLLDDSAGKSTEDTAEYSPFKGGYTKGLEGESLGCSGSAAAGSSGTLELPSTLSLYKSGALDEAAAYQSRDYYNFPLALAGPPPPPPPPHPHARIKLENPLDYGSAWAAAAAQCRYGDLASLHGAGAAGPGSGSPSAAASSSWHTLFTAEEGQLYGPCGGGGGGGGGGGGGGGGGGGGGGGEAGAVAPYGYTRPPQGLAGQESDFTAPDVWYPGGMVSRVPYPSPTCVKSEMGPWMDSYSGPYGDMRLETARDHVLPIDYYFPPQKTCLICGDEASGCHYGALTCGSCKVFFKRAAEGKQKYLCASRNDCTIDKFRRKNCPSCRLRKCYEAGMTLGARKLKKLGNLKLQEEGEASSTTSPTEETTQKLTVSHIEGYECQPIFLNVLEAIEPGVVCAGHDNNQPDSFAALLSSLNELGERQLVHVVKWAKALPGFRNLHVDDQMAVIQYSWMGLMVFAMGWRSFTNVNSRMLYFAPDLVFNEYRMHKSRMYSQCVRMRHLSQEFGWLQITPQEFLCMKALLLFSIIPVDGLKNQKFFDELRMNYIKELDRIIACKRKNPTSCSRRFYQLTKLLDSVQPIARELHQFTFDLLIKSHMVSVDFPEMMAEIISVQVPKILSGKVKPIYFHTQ
# Method in brief: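 LnCAP cell-free extract; radioligand displacement read by scintillation counting after 20 h. Primary screen single concentration 25 uM in duplicate, actives then run as concentration series; loss-of-signal fitted relative to DMSO baseline.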
# [16] = target: Glutamate receptor ionotropic, kainate 1 (Rattus norvegicus) (UniProt P22756); assay: NVS_IC_rKAR: NovaScreen (NVS) Ion Channel Assay for rat Kainic Acid Receptors (KAR) (AID 2283334; active = hit-call score of the fitted dose curve at least 0.9, where 1 is the maximum; inactive = score below 0.9)
# Sequence of Glutamate receptor ionotropic, kainate 1 (Rattus norvegicus) (P22756 whole entry, looked up): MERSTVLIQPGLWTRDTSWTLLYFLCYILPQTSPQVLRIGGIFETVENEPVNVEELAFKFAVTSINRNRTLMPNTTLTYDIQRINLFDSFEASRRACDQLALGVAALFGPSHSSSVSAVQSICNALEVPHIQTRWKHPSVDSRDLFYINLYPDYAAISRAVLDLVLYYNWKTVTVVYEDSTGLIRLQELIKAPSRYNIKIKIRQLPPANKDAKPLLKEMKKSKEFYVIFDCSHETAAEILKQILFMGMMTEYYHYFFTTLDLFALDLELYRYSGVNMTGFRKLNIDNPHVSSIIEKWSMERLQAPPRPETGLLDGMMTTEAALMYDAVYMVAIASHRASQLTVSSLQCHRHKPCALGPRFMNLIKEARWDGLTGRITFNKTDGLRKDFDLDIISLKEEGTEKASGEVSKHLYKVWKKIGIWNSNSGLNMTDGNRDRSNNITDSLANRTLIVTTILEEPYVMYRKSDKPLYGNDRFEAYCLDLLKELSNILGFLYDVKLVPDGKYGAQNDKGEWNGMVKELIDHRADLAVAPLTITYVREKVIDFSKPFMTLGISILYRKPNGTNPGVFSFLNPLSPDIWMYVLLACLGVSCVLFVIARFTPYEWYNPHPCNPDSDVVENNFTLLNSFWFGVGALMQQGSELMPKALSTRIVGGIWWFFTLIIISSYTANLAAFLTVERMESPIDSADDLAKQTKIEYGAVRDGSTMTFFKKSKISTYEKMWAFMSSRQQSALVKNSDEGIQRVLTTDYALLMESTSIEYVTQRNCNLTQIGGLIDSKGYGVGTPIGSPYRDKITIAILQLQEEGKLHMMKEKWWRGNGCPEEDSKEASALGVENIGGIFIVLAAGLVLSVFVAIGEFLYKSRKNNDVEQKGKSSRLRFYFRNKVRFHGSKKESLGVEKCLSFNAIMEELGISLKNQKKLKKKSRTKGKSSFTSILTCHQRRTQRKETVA
# Method in brief: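 Radioligand displacement binding using rat forebrain membranes, 1 h incubation, filter-based scintillation counting. Screened in duplicate at 25 uM, with actives retested in concentration-response up to 50 uM; fitted against DMSO.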
compound,measurement,setting,value
CCC(C)Nc1c([N+](=O)[O-])cc(C(C)(C)C)cc1[N+](=O)[O-] (stereo not drawn),outcome,[1],inactive
CNC(=O)/C=C(\C)OP(=O)(OC)OC,outcome,[2],inactive
CC(C)N(C(=O)COc1nnc(C(F)(F)F)s1)c1ccc(F)cc1,AC50,[3],14.2 µM (active)
same,AC50,[4],0.27 µM (active)
same,AC50,[5],24.8 nM (active)
N#Cc1c(Cl)c(Cl)c(Cl)c(C#N)c1Cl,outcome,[6],inactive
same,AC50,[4],9.01 µM (active)
CC(C)(C)C(O)C(Oc1ccc(Cl)cc1)n1cncn1 (stereo not drawn),AC50,[7],3.04 µM (active) and 27.7 µM (active)
same,outcome,[4],inactive
same,outcome,[5],inactive
CCCN(CCOc1c(Cl)cc(Cl)cc1Cl)C(=O)n1ccnc1,AC50,[7],6.02 µM (active)
same,AC50,[8],14.8 µM (active)
same,outcome,[9],inactive
same,AC50,[10],14.3 µM (active)
same,outcome,[11],inactive
same,AC50,[4],2.59 µM (active)
same,AC50,[12],8.01 µM (active)
same,AC50,[5],53.9 nM (active)
O=C(Nc1ccccc1)Nc1cnns1,AC50,[2],7.77 µM (active)
same,outcome,[13],inactive
same,outcome,[14],inactive
COP(=S)(OC)Oc1ccc([N+](=O)[O-])cc1,outcome,[3],inactive
same,AC50,[4],19.5 µM (active)
same,AC50,[5],15700 nM (active)
CC(C)(C)C(O)/C(=C\c1ccc(Cl)cc1Cl)n1cncn1 (stereo not drawn),outcome,[6],inactive
same,outcome,[8],inactive
O=S(=O)(O)C(F)(F)C(F)(F)C(F)(F)C(F)(F)C(F)(F)C(F)(F)C(F)(F)C(F)(F)F,outcome,[9],inactive
same,outcome,[10],inactive
same,outcome,[1],inactive
same,outcome,[5],inactive
CCOC1Oc2ccc(OS(C)(=O)=O)cc2C1(C)C (stereo not drawn),outcome,NCBI gene 24521,inactive
Oc1ccc(Cl)cc1Cc1ccccc1,AC50,[7],7.33 µM (active)
same,outcome,[7],inactive
same,outcome,[8],inactive
same,AC50,[9],30.2 µM (active) [middle of 7 runs]
same,AC50,[10],10.9 µM (active)
same,outcome,[10],inactive
same,outcome,[1],inactive
same,AC50,[4],17.1 µM (active) [middle of 7 runs]
same,AC50,[15],7.84 µM (active) [middle of 6 runs]
same,outcome,[16],inactive
same,AC50,[5],11 µM (active) and 9.89 µM (active) and 8.7 µM (active)
same,outcome,[5],inactive
